Consider 40 compounds from PubChem BioAssay (NCATS).

Results filed as inconclusive are left out. A call without a number means that no potency is given here. Calls of active or inactive are those of the source. Unless noted, calls follow the shape of the full dose curve.

Sequence of Estrogen receptor (Homo sapiens) (P03372 whole entry, looked up): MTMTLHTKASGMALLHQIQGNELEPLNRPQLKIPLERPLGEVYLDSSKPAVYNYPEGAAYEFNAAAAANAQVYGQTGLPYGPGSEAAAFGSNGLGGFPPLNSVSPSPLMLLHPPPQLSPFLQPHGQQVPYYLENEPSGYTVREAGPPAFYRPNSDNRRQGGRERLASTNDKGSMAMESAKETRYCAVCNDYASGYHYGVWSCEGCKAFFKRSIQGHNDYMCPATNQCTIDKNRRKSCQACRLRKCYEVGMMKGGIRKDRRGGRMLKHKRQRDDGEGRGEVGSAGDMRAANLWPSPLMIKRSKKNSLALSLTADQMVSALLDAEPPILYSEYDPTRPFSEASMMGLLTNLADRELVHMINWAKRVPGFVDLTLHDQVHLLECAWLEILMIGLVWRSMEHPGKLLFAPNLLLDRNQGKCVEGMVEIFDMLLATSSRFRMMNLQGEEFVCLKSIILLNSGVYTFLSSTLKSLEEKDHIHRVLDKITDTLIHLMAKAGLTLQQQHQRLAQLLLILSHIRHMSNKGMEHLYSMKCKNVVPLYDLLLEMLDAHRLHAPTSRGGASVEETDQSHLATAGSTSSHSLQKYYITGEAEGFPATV

The first experiment concerns the target Estrogen receptor (Homo sapiens) (UniProt P03372). The experiment can be described thus: qHTS assay for small molecule antagonists of estrogen receptor alpha signaling (AID 588513; active = well fitted curve in the direction sought with a large enough effect in the signal ratio, with a control signal flat, not every such curve was filed as active; the % refers to the signal ratio). The conditions noted are these: ER-alpha-UAS-bla HEK293, beta-lactamase ratio, antagonist mode; series mostly up to 76.9 µM. In outline: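 Antagonist mode: inhibition of 0.5 nM 17-beta-estradiol-driven beta-lactamase reporter in HEK 293 ER-alpha-UAS-bla cells, 18 h at 37C, CCF4 readout after 2 h at RT. Normalised to estradiol and DMSO; titration fitted to Hill.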
A general note: In qHTS, concentration-response curves come from the screen itself.
In the case of `CC(=O)c1ccccc1[N+](=O)[O-]`, the outcome was inactive.
Take `CCCCCCCN`: the result was inactive.
As to `FC(F)(F)c1ccccc1Cl`, the outcome was inactive.
Regarding `O=C(O)c1cccc(Cl)c1Cl`, the outcome was inactive.
As for `NC(=O)NC(N)=O`, the result was inactive.
The same measure, in the same setting: in the case of `C/C=C1\CC2C=CC1C2` (stereo not given) it was “inactive”.
Still for that read-out and setting: in the case of `Cc1ccccc1C=O` it was “inactive”; in that of `CCC(O)C(C)(C)C` (stereo not given), “inactive”; in that of `CCOC(=O)OCC`, “inactive”.
Still for that read-out and setting: the entry for `CC(=O)OCc1ccco1` is “inactive”.
For `c1ccc2c(c1)Oc1ccccc1S2`, the result was inactive.
On to `Cc1ccc2ccccc2c1[N+](=O)[O-]`, for which the result was inactive.
`CC=O`: the result was inactive.
For the compound `CNc1ccccc1`, the outcome was inactive.
On to `CC(C)=CCl`, for which the outcome was inactive.
Regarding `O=C(O)c1ccc(Cl)cc1Cl`, the result was inactive.
As for `C=C(C)C(=O)OCC(C)O` (stereo not given), the result was inactive.
With `NC(=O)CCCCC(N)=O`, the result was inactive.
Take `CN(C)CCCNCCCN`: the result was inactive.
Same read-out and setting: the entry for `C=CCCC` is “inactive”; for `CO[Si](CCCNCCC[Si](OC)(OC)OC)(OC)OC` it is “inactive”; for `CC(=O)Nc1cccc(N)c1` it is “inactive”.
As for `Cc1cccc2ccccc12`, the outcome was inactive.
For the compound `Cc1cc(C)c(N)cc1C`, the result was inactive.
In the case of `Nc1cc(Cl)c(N)c(Cl)c1`, the result was inactive.
Turning to `CCC(C)(C)C`, the result was inactive.
In the case of `CCNc1cc(O)ccc1C`, the outcome was inactive.
The same measure, in the same setting: in the case of `Cc1cc(C)cc(O)c1` it was “inactive”; in that of `COc1ccc(N=[N+]([O-])c2ccc(OC)cc2)cc1`, “inactive”; in that of `CCOCC(=O)O`, “inactive”.
For the compound `O=C(O)c1ccc(Cl)c(Cl)c1`, the result was inactive.
`Nc1cccc2c(=O)[nH][nH]c(=O)c12`: the result was inactive.
Turning to `O=C(Cl)c1c(Cl)cccc1Cl`, the result was inactive.
Still for that read-out and setting: the entry for `C=CCCCC` is “inactive”; for `CCCCCCC(=O)O` it is “inactive”; for `Cc1cscn1` it is “inactive”.
`O=C(Cl)c1cccc([N+](=O)[O-])c1`: the result was inactive.
Turning to `O=P(O)(OCc1ccccc1)OCc1ccccc1`, the result was inactive.
Still for that read-out and setting: the entry for `CC(C)N(C)C` is “inactive”.
As to `Cc1ccc(S(=O)(=O)NC2CCCCC2)cc1`, the result was inactive.

The target is the same in a further experiment. The experiment can be described thus: qHTS assay for small molecule agonists of estrogen receptor alpha signaling (AID 588514). Also: nearly all actives have a fitted effect of over 70% in size. The conditions noted are these: ER-alpha-UAS-bla HEK293, beta-lactamase ratio, 18 h; series mostly up to 76.8 µM. In outline: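 Fluorescence from CCF4 cleavage reports ER-alpha-driven beta-lactamase expression in HEK 293 cells treated 18 hrs at 37 C. Data normalized to 17-beta-estradiol (20 nM) and DMSO, fitted to Hill equation.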
Take `CC(=O)c1ccccc1[N+](=O)[O-]`: the Potency entry was “inactive”.
Still for that read-out and setting: the entry for `CCCCCCCN` is “inactive”.
Turning to `FC(F)(F)c1ccccc1Cl`, the Potency entry was “inactive”.
Regarding `O=C(O)c1cccc(Cl)c1Cl`, the Potency entry was “inactive”.
In the case of `NC(=O)NC(N)=O`, the Potency entry is “inactive”.
Consider `C/C=C1\CC2C=CC1C2` (stereo not given), for which the Potency entry was “inactive”.
In the case of `Cc1ccccc1C=O`, the Potency result is “inactive”.
Regarding `CCC(O)C(C)(C)C` (stereo not given), the Potency entry is “inactive”.
For `CCOC(=O)OCC`, the Potency result was “inactive”.
Turning to `CC(=O)OCc1ccco1`, the Potency result was “inactive”.
Regarding `c1ccc2c(c1)Oc1ccccc1S2`, the Potency result is “inactive”.
In the case of `Cc1ccc2ccccc2c1[N+](=O)[O-]`, the Potency result was “inactive”.
Same read-out and setting: the entry for `CC=O` is “inactive”.
On the same count and under the same terms, the entry for `CNc1ccccc1` is “inactive”; for `CC(C)=CCl` it is “inactive”; for `O=C(O)c1ccc(Cl)cc1Cl` it is “inactive”.
Same read-out and setting: in the case of `C=C(C)C(=O)OCC(C)O` (stereo not given) it was “inactive”; in that of `NC(=O)CCCCC(N)=O`, “inactive”; in that of `CN(C)CCCNCCCN`, “inactive”.
Consider `C=CCCC`, for which the Potency entry is “inactive”.
For `CO[Si](CCCNCCC[Si](OC)(OC)OC)(OC)OC`, the Potency result is “inactive”.
On the same count and under the same terms, the entry for `CC(=O)Nc1cccc(N)c1` is “inactive”; for `Cc1cccc2ccccc12` it is “inactive”.
Take `Cc1cc(C)c(N)cc1C`: the Potency entry is “inactive”.
With `Nc1cc(Cl)c(N)c(Cl)c1`, the Potency result was “inactive”.
For `CCC(C)(C)C`, the Potency result was “inactive”.
On to `CCNc1cc(O)ccc1C`, for which the Potency entry was “inactive”.
Still for that read-out and setting: in the case of `Cc1cc(C)cc(O)c1` it was “inactive”; in that of `COc1ccc(N=[N+]([O-])c2ccc(OC)cc2)cc1`, “inactive”; in that of `CCOCC(=O)O`, “inactive”.
On to `O=C(O)c1ccc(Cl)c(Cl)c1`, for which the Potency result was “inactive”.
For the compound `Nc1cccc2c(=O)[nH][nH]c(=O)c12`, the Potency entry was “inactive”.
For the compound `O=C(Cl)c1c(Cl)cccc1Cl`, the Potency entry was “inactive”.
Same read-out and setting: in the case of `C=CCCCC` it was “inactive”.
Consider `CCCCCCC(=O)O`, for which the Potency entry is “inactive”.
Consider `Cc1cscn1`, for which the Potency entry was “inactive”.
As for `O=C(Cl)c1cccc([N+](=O)[O-])c1`, the Potency entry is “inactive”.
The same measure, in the same setting: in the case of `O=P(O)(OCc1ccccc1)OCc1ccccc1` it was “inactive”; in that of `CC(C)N(C)C`, “inactive”.
Consider `Cc1ccc(S(=O)(=O)NC2CCCCC2)cc1`, for which the Potency entry is “inactive”.
